Screening results as filed in PubChem BioAssay.
BRCA1 expr up: activators of BRCA1 expression. MCF7-BRCA1-FFLuc reporter, luminescence, 48 h; response scale: scaled: vehicle 0%, 10 µM genistein 100%. Potency, µM (series often up to 46.1 µM), without a hit: at the top dose activation, most hits filed as activators. hit rate 1.1% among 380,000. AID 624202; note: potency is the fitted concentration of half-maximal effect; nearly all actives have a fitted effect of over 80% in size
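First, MCF7-BRCA1-FFLuc cells (2000/well) attach for 2 h; next, compounds are pin-added and incubated 48 h at 37 °C; finally, luciferase reagent is added and luminescence read after 15 min.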
Mm-Cpn inhibitor: inhibitors of Methanococcus maripaludis chaperonin TRiC (MmCpn) | Potency, µM (doses to about 76.9 µM), for the others: at the highest dose activity, negative = inhibition, actives largely listed as inhibitors | hit rate 0.031% among 330,000 | purified Mm-Cpn ATPase, ADP Transcreener TR-FRET | AID 504842; note: potency is the fitted concentration of half-maximal effect; % is set by controls: 0 for no effect and ±100 for the full control effect; nearly all actives have a fitted effect of over 80% in size
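ATPase read-out: TR-FRET ADP immunoassay (anti-ADP Eu cryptate vs ADP-d2), ex 320 nm, em 590/665 nm; signal drops as ADP forms. Enzyme 25 nM, ATP 10 uM, 30 min at 37°C after 10 min compound preincubation.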
CCT modulator: changes cytosolic chaperonin activity. hit rate 0.3% among 360,000. purified chaperonin ATPase assay, HTRF ADP detection, 30 min. activity change, % (test concentration not listed), hits read low; in the data active = activity change below about -30%; note: % is set by controls: 0 for no effect and ±100 for the full control effect
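TRiC (40 or 20 nM final, by batch activity) in 30 mM Tris pH 7.4, 100 mM KCl, 5 mM MgCl2, 1 mM DTT was treated with compound at 76 uM single dose, then 10 uM ATP, 30 min at 37 °C. ADP was read by HTRF Transcreener.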
Akt phos inh: blocks phosphorylation of Akt; Neuro2A IGF-stimulated pAkt S473 HTRF, 20 min; stronger effect = lower value; activity change, % for hits at 50 µM; hit rate 0.32% among 360,000; in the data active = activity change below about -80%; inconclusive = mostly about -51% to -80%; note: % is set by controls: 0 for no effect and ±100 for the full control effect
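Neuro2A cells in DMEM with 0.5% FBS, overnight at 37 deg C, given compound at single 50 µM final, then IGF (6 nM final) for 20 min at 37 deg C. Lysed; phospho-Akt Ser473 by HTRF after 24 h, 665/615 ratio.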
AT treatment: potential ataxia-telangiectasia treatment. hit rate 0.19% among 320,000. F2112 A-T fibroblasts, KAP-1 phosphorylation AlphaLISA; neocarzinostatin DNA damage 30 min before lysis. Potency, µM (doses to about 57.5 µM), without a hit: at the top dose activation, actives largely listed as activators; note: potency is the fitted concentration of half-maximal effect; % of control where 0% means no effect; nearly all actives have a fitted effect of over 45% in size
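hTERT-immortalized A-T patient fibroblasts (F2112), 500 cells/well in OPTI-MEM, 1% FBS, got compounds for 60 min, then NCS for 30 min at 37C. Lysates were then assayed for phospho-KAP-1 by AlphaLISA (anti-pKAP1 donor, anti-KAP1 acceptor beads), 6 hr at 25C.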
Numbers without * were called inactive; i = inactive; ? = inconclusive; / = no result given. Only some compounds are listed: those with a hit (about 1.8% of all), similar ones and a draw of the others. Unless noted, calls come from the whole dose curve; as a rule, active = well fitted curve in the direction sought with a large enough effect; inconclusive = small, poorly fitted or top-dose-only effect, or another doubt; inactive = no such curve, though single readings can be large; an effect the other way counts as inactive or inconclusive.

SMILES | BRCA1 expr up | Mm-Cpn inhibitor | CCT modulator | Akt phos inh | AT treatment
Cc1cc(SCC(=O)c2ccc3c(c2)OCO3)nc2ccccc12 | 39% | ? | -69* | i | /
C=CCn1c2ccccc2c(=O)c2cc(C#CC3(O)CCCCC3)ccc21 | ? | -10% | -20 | i | 25µM*
Cc1cc(NC(=O)c2cccc(Cl)c2)n[nH]1 | 4µM* | 0% | -2 | i | 19%
Cc1[nH]c2ccccc2c1C(=O)C(C)Sc1nc2ccccc2c(=O)n1Cc1cccnc1 (stereo not given) | 8% | / | / | / | /
COC(=O)C(O)(NC(=O)NC(C)=O)C(F)(F)F (stereo not given) | 19% | -2% | -56* | i | -4%
CCN(CC)c1ncnc2c1cnn2Cc1ccc(C)cc1 | -8% | 1% | -1 | i | 6%
O=C(N/N=C/c1cc2c(cc1Br)OCO2)c1ccccn1 | 7.9µM* | 0% | -2 | i | 3%
Cc1nn(-c2ccc(Cl)cc2)c(=O)c2ccccc12 | 54% | 2% | 1 | i | 11%
CCCn1ncc2c(Nc3ccc(C)c(C)c3)ncnc21 | 8.9µM* | -3% | 0 | i | 15%
CCC(C)NS(=O)(=O)c1ccc(OC)c(Cl)c1Cl (stereo not given) | 0% | -2% | -1 | -122%* | -1%
CCN1C(Br)=CCc2ccccc21 | 15% | / | / | / | /
O=C(Cn1c(=O)oc2cc(S(=O)(=O)NCc3ccccc3)ccc21)NCc1ccc(F)cc1 | 4% | / | / | / | /
COCc1nnc(NC(=O)COc2ccc3c(c2)OCO3)s1 | 5% | -1% | 1 | i | 2%
Cc1ccc(S(=O)(=O)NCC(=O)N2CCc3ccccc3C2)cc1 | -30% | 1% | 1 | i | 29%
O=C(NCc1ccccn1)c1ccc(-c2ccccc2)cc1 | 13µM* | 1% | 1 | i | 7%
O=C(Cc1cccs1)N1CCN(S(=O)(=O)c2ccc(F)c(F)c2)CC1 | -7% | -2% | -1 | i | 4%
COc1ccc(/C=N/NC(=O)c2cccc(Br)c2)cc1Cn1cc(Cl)cn1 | -33% | 0% | 1 | -103%* | -7%
N#C/C(=C(/O)CN1CCCCC1)c1nc(-c2ccc(Cl)cc2)cs1 | 7.1µM* | 0% | -1 | i | -5%
Cc1cc(C(=O)Nc2ccc3[nH]ccc3c2)no1 | 6.3µM* | 0% | 1 | i | 6%
COc1ccc(-c2nc3ccccc3o2)cc1NC(=O)C(C)Oc1ccc(Cl)cc1Cl (stereo not given) | -1% | / | / | / | /
CCOC(=O)c1ccccc1NC(=O)c1cc2c(=O)oc3ccc(C)cc3c2s1 | 33% | / | / | / | /
O=C(NCC(c1ccco1)N1CCc2ccccc2C1)c1cccc(F)c1 (stereo not given) | -6% | 1% | 1 | i | -1%
Cc1c(C(=O)N2CCN(C)CC2)oc2ccc(Br)cc12 | 13µM* | 1% | -9 | i | 4%
CCCn1c(/C=C/c2ccccc2)nc2ccccc21 | 21% | 0% | 1 | i | 9%
Cc1c(C(=O)N2CCc3ccccc3C2)oc2ccc(Br)cc12 | 80% | -9% | -4 | i | 5%
SMILES | BRCA1 expr up | Mm-Cpn inhibitor | CCT modulator | Akt phos inh | AT treatment
Cc1cccc(Nc2nc3c(s2)CCCC3)c1 | 10µM* | -7% | -4 | i | 0%
CC(C)(C)CC(C)(C)c1ccc(OCC(=O)N/N=C/c2ccc(S(=O)(=O)O)o2)cc1 | -6% | 2% | -2 | i | 0%
C=CCSc1nc2ccccc2n1C(=O)/C=C/c1cc(OC)c(OC)c(OC)c1 | -90% | -6% | -4 | i | /
O=C(COc1ccccc1C(=O)OCC(=O)N1CCOCC1)Nc1ccc(Br)cc1 | 53% | / | / | / | /
Cc1ccccc1C(=O)NCC(c1ccco1)N1CCc2ccccc2C1 (stereo not given) | -11% | 40µM* | -2 | i | 3%
CC(C)(C)C1=Nn2c(nnc2-c2ccccn2)SC1 | 0% | -3% | 1 | -111%* | 13%
